Source: PubChem
Hits are enriched below; roughly 4.2% of the tested compounds scored in any of these assays.
NALP1 inh = NALP1 inhibition; S. cerevisiae NALP1/ASC/caspase-1 growth, X-gal OD620, 72 h; inhibition, % at 10 µM; actives 0.61% (n = 280,000); AID 2071; in the data active = inhibition mostly above about 24%, no sharp cut-off; inactive = mostly below about 32%
tim10-1 inh = inhibits growth of tim10-1 mutant yeast | inhibition, % at 20 µM | S. cerevisiae tim10-1 ts strain growth, BacTiter-Glo, 24 h | actives 2.2% (n = 330,000);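 active = inhibition of at least 40%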;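 note: mutant grown at 25 °C; 0% = DMSO wells with yeast and 100% = wells holding no yeast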
TIM10 inh = inhibits growth of TIM10 yeast strain. S. cerevisiae TIM10 strain growth, BacTiter-Glo luminescence, 24 h. inhibition, % at 10 µM. actives 1.4% (n = 330,000). AID 463195;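 active = inhibition of 40% or more at the single tested concentration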;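 note: wild-type TIM10 isogenic control strain grown at permissive 25 °C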
NALP3 yeast inh = blocks the NALP3 inflammasome reconstituted in yeast; Yeast reconstituted NLRP3/ASC/caspase-1, beta-gal luminescence, 24 h; inhibition, % at 10 µM; actives 0.39% (n = 330,000);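 active = inhibition of 50% or more; inactive = inhibition below 50%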;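 note: plate controls were induced DMSO wells for no effect and uninduced yeast grown without galactose for full effect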
V-ATPase pHluor = regulators of yeast V-ATPase proton transport; S. cerevisiae, pHLuorin cytosolic pH fluorescence; response, % at 10 µM; actives 0.37% (n = 350,000); in the data active = response mostly above about 7.3%, no sharp cut-off; inactive = mostly below about 5.4%; note: actives read high
tim23-1 inh = growth inhibitors of tim23-1 mutant yeast | S. cerevisiae tim23-1 growth, BacTiter-Glo luminescence, 24 h | inhibition, % at 20 µM | actives 1.3% (n = 330,000) | AID 463212;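 active = growth inhibition of the mutant yeast at or above 50%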;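 note: temperature-sensitive mutant grown at 25 °C; plate controls were DMSO-treated mutant yeast for no effect and medium wells lacking yeast for full effect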
TIM10 conf = TIM10 yeast growth inhibition, confirmed; inhibition, % at 10 µM; shares compounds with TIM10 inh; actives 63% (n = 4,600); AID 463215; S. cerevisiae tim10 strain growth, BacTiter-Glo luminescence, 24 h;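 active = inhibition of yeast growth at or above a set limit in either of two replicates at 10 µM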;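 note: this counterscreen used the strain with wild-type TIM10; 0% = yeast with DMSO and 100% = medium wells lacking yeast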
* hit, by the source's call.

CSC1=C(C#N)C(=O)NC(c2ccc(Cl)cc2)S1 (configuration not stated) was read as tim10-1 inh 30.6, TIM10 inh 45.5*, NALP3 yeast inh 5.9, V-ATPase pHluor 1.3, tim23-1 inh 43.7 and TIM10 conf 23.3.
Screening CCOC(=O)c1[nH]c2c(c1-c1ccccc1)C(=O)CC(c1ccc(OC)c(OC)c1)C2 (configuration not stated) returned NALP1 inh 27.9, tim10-1 inh 3.6, TIM10 inh 7.2, NALP3 yeast inh 7.6, V-ATPase pHluor -0.6 and tim23-1 inh -0.6.
Screening N/C(=N\NC(=O)c1ccccc1)c1cc2ccccc2oc1=O returned NALP1 inh -6.3, tim10-1 inh -4.2, TIM10 inh 47.8*, NALP3 yeast inh 28.3, V-ATPase pHluor 2.6, tim23-1 inh 11.6 and TIM10 conf 16.8.
For Cc1ccc(C)c(NC2=CC(=O)CC(C)(C)C2)c1C#N the results were NALP1 inh 29.5, tim10-1 inh 12.1, TIM10 inh -12.9, NALP3 yeast inh 10.8, V-ATPase pHluor -0.9 and tim23-1 inh 1.2.
`O=C(Nc1ccc2nc(-c3cccs3)[nH]c2c1)c1cccs1` gave NALP1 inh 13.1, tim10-1 inh 8.9, TIM10 inh 51.8*, NALP3 yeast inh -5.9, V-ATPase pHluor 0.4, tim23-1 inh 36.0 and TIM10 conf 33.2*.
O=C(C1CCC(Cn2c(=S)[nH]c3ccccc3c2=O)CC1)N1CCN(c2ccccc2)CC1 (configuration not stated) was read as tim10-1 inh 26.3, TIM10 inh 46.2*, NALP3 yeast inh 7.3, V-ATPase pHluor -1.1, tim23-1 inh 30.6 and TIM10 conf 37.5*.
Cn1cnnc1SCC(=O)NC1CCCCCC1 was read as NALP1 inh 18.3, tim10-1 inh -3.9, TIM10 inh 11.1, NALP3 yeast inh 2.4, V-ATPase pHluor 4.8 and tim23-1 inh -4.0.
Screening COc1ccc(NC(NC(=O)c2ccc(OC)cc2)C(Cl)(Cl)Cl)cc1 (configuration not stated) returned NALP1 inh 13.5, tim10-1 inh 33.1, TIM10 inh 41.7*, NALP3 yeast inh -1.7, V-ATPase pHluor -3.0, tim23-1 inh 35.2 and TIM10 conf 26.5*.
`O=C1CC(c2cccc(Cl)c2)CC(O)=C1C=Nc1cccc(Cl)c1` (configuration not stated) gave NALP1 inh 48.9, tim10-1 inh 14.6, TIM10 inh 78.8*, NALP3 yeast inh 24.8, V-ATPase pHluor 3.9, tim23-1 inh -13.5 and TIM10 conf 80.0*.
Screening O=C(Nc1nc2cc3c(cc2s1)OCO3)C1CC1 returned tim10-1 inh 3.9, TIM10 inh 5.5, NALP3 yeast inh 16.4, V-ATPase pHluor 0.8 and tim23-1 inh 4.9.
O=C(NCCN1CCOCC1)c1ccc(Cl)c([N+](=O)[O-])c1 was read as NALP1 inh 4.9, tim10-1 inh -15.6, TIM10 inh -4.6, NALP3 yeast inh 22.2, V-ATPase pHluor 0.8 and tim23-1 inh -11.7.
Screening CCN[C@H]1C[C@H](C)S(=O)(=O)c2sc(S(N)(=O)=O)cc21 returned tim10-1 inh 4.6, TIM10 inh 4.3, NALP3 yeast inh 17.5, V-ATPase pHluor -2.2 and tim23-1 inh 3.2.
For COc1ccc(NC(=O)COC(=O)[C@@H]2CCCN2C(=O)c2cccs2)cc1 the results were NALP1 inh 4.7, tim10-1 inh 25.8, TIM10 inh 6.5, NALP3 yeast inh 12.0, V-ATPase pHluor -6.3 and tim23-1 inh 15.7.
For COCCCNc1nc(-c2ccncc2)nc2ccccc12 the results were NALP1 inh 4.4, tim10-1 inh 32.5, TIM10 inh 30.6, NALP3 yeast inh 19.8, V-ATPase pHluor -1.9 and tim23-1 inh 10.8.
Screening O=C(Nc1ccc(NC(=O)C2CCCCC2)nc1)c1cccs1 returned NALP1 inh -1.3, tim10-1 inh 22.1, TIM10 inh 47.5*, NALP3 yeast inh -8.6, V-ATPase pHluor 0.3, tim23-1 inh 46.9 and TIM10 conf 22.8.
`O=C(CSc1nnc(-c2cccc(S(=O)(=O)N3CCOCC3)c2)n1C1CCCCCC1)NCc1ccccc1` gave NALP1 inh -1.1, tim10-1 inh 11.5, TIM10 inh 17.4, NALP3 yeast inh -3.1, V-ATPase pHluor -1.8 and tim23-1 inh -4.4.
`COc1ccc(-c2cc(C(=O)N3CCCCC3)c3ccccc3n2)cc1OC` gave NALP1 inh 12.2, tim10-1 inh 20.3, TIM10 inh 3.4, NALP3 yeast inh 4.3, V-ATPase pHluor 4.0 and tim23-1 inh 25.2.
For O=S(=O)(NCc1ccccc1)NCc1cccc(C(F)(F)F)c1 the results were NALP1 inh 6.1, tim10-1 inh 10.7, TIM10 inh -3.5, NALP3 yeast inh 6.1, V-ATPase pHluor 1.6 and tim23-1 inh 2.6.
For Cc1ccc(C(=O)Cn2c(C(=O)/C=C/c3ccccc3)nc3ccccc32)cc1 the results were NALP1 inh 12.7, tim10-1 inh 38.0, TIM10 inh 42.9*, NALP3 yeast inh -4.7, V-ATPase pHluor -0.6, tim23-1 inh 30.0 and TIM10 conf 32.5*.
Screening COC(=O)c1cc(CSc2nnc(-c3ccccc3)c(-c3ccccc3)n2)oc1C returned NALP1 inh 15.4, tim10-1 inh 29.9, TIM10 inh 11.1, NALP3 yeast inh 13.1, V-ATPase pHluor 0.9 and tim23-1 inh 27.3.
For S=C(NCc1ccco1)Nc1ccc(Cl)c(Cl)c1 the results were NALP1 inh 18.2, tim10-1 inh 33.9, TIM10 inh 46.0*, NALP3 yeast inh 29.4, V-ATPase pHluor -7.5, tim23-1 inh 44.9 and TIM10 conf 13.9.
`COC(=O)c1cn(C(=O)c2ccc(C)cc2)c2ccccc12` gave NALP1 inh 19.4, tim10-1 inh 24.0, TIM10 inh 31.4, NALP3 yeast inh -6.1, V-ATPase pHluor -1.3 and tim23-1 inh 17.3.
Screening O=C(NCC#CCOCc1ccccc1)c1ccccc1 returned NALP1 inh 32.4, tim10-1 inh 28.2, TIM10 inh -5.9, NALP3 yeast inh 19.5, V-ATPase pHluor 3.5 and tim23-1 inh 5.0.
`CCCn1c(/N=C/c2cc(OC)ccc2O)nc2ccccc21` gave NALP1 inh -5.3, tim10-1 inh 9.6, TIM10 inh -1.3, NALP3 yeast inh 0.2, V-ATPase pHluor -2.2 and tim23-1 inh 15.0.
`Cc1cc(C)c(S(=O)(=O)Nc2ccncc2)cc1C` gave NALP1 inh 15.6, tim10-1 inh 3.0, TIM10 inh 1.0, NALP3 yeast inh 17.2, V-ATPase pHluor -2.4 and tim23-1 inh 1.6.
For O=S(=O)(Nc1cccc2c1ccc1cccn12)c1cccs1 the results were NALP1 inh 3.3, tim10-1 inh 31.1, TIM10 inh 45.2*, NALP3 yeast inh 2.2, V-ATPase pHluor 3.3, tim23-1 inh 27.7 and TIM10 conf 2.5.
